Experimental findings from PubChem BioAssay (EPA / NIEHS) are described below.

Where “and” joins values, the source holds several entries; their conditions need not be identical. Equal entries are not always repeated. Records with an inconclusive call do not appear. Some compounds were tested as several samples or in several runs, with calls that do not always agree. Calls of active or inactive are those of the source. How the source made its calls: active means hit-call score of the fitted dose curve at least 0.9, where 1 is the maximum; inconclusive means response in the unintended direction; inactive means score below 0.9.

Tested on in one assay: not listed separately
Nature of the assay: ArunA_Migration_hNP: ArunA Biomedical's Oris Neuroprogenitor (hNP) Cell Migration Assay (AID 2283754). An outline of the steps: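 Readout is calcein-AM fluorescence (ex494/em517) of cells migrating into the detection zone, relative to DMSO. hNP1 cells (H9-derived) grown on Matrigel behind stoppers 16 h, then stoppers pulled and chemical applied 72 h; cytochalasin D as control.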
In the case of `ClC1(Cl)C2(Cl)C3(Cl)C4(Cl)C(Cl)(Cl)C5(Cl)C3(Cl)C1(Cl)C5(Cl)C24Cl` (centres undefined), the call was inactive.
On the same count and under the same terms, for `ClCC(Cl)CCl` the value was “inactive”.
`CC(C)(C)c1cc(O)ccc1O`: the AC50 (as a rule, the concentration at which the activity in the assay is half-maximal) is 33.7 µM (active).

For another assay, the target named is Luciferin 4-monooxygenase (Photinus pyralis) (UniProt P08659). Briefly: CCTE_Simmons_QuantiLum_inhib_2: CCTE's Firefly Luciferase Inhibition Assay, Simmons Lab (AID 2283767).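 On AC50: potency for inhibitors that lower luciferase luminescence relative to DMSO.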 An outline of the steps: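 Eight test concentrations, 5 nM up to 87.5 uM final, preincubated 30min at 37C in the dark with purified luciferase (0.5% DMSO final). Detection reagent (150uM D-luciferin, 147uM dATP, 75uM CoA, pH 7.8) injected per well before kinetic luminescence read; three replicates.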
Luciferin 4-monooxygenase (Photinus pyralis), sequence (P08659 whole entry, looked up): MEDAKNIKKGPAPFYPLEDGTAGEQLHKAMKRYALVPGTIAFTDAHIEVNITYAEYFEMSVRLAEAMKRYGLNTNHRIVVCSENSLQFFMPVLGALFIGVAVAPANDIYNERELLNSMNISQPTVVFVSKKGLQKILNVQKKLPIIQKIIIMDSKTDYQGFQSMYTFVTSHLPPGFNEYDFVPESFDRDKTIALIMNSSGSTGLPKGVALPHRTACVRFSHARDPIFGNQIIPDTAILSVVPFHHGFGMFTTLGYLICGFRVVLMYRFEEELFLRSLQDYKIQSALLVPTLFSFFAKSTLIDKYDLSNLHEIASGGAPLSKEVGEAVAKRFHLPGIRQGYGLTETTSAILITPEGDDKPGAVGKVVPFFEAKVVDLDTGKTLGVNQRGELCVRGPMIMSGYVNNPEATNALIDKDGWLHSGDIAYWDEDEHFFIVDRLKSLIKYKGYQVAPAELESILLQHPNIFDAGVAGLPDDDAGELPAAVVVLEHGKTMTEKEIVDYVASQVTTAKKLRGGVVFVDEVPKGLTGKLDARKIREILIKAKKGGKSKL
On to `CC(C)(c1ccccc1)c1ccc(O)c(C(C)(C)c2ccccc2)c1`, for which the compound was classed as inactive.
Consider `Cc1ccc(N)cc1Cl`, for which the result was inactive.
On the same count and under the same terms, for `CC1(C)Cc2cccc(O)c2O1` the value was “inactive”; for `Cc1ccc2ccccc2c1C`, “inactive”.
On to `C[C@H]1CCCC(=O)CCC/C=C/c2cc(O)cc(O)c2C(=O)O1`, for which the call was inactive.
For the compound `CC(C)(C)CC(C)(C)c1ccc(O)cc1`, the call was inactive.
With `Oc1cccc2cccnc12`, the call was inactive.
On to `CC1(C)CCC(Cc2ccc(Cl)cc2)C1(O)Cn1cncn1` (centres undefined), for which the compound was classed as inactive.
Take `CCOP(=S)(OCC)Oc1nc(Cl)c(Cl)cc1Cl`: the compound was called inactive.
Regarding `CCCCCCCCSC(=O)Oc1cc(Cl)nnc1-c1ccccc1`, the AC50 is 81.7 µM (active).
`CC(C)c1cccc(C(C)C)c1O`: the compound was called inactive.
Consider `CC12CC1(C)C(=O)N(c1cc(Cl)cc(Cl)c1)C2=O` (centres undefined), for which the outcome was inactive.
On to `COP(=S)(OC)Oc1ccc(Sc2ccc(OP(=S)(OC)OC)cc2)cc1`, for which the AC50 was 53.8 µM (active).
Consider `CCC(C)(C)c1ccc(O)c(C(C)(C)CC)c1`, for which the result was inactive.
Consider `O=C(Nc1ccc2[nH]ccc2c1)c1cc2cc(F)ccc2n1Cc1cccc(F)c1`, for which the AC50 was 33.3 µM (active).
As to `CCOC(=O)Nc1cccc(OC(=O)Nc2ccccc2)c1`, the AC50 was 29.1 µM (active).
Take `Cc1ccccc1N`: the call was inactive.
For the compound `NNC(=S)NN`, the outcome was inactive.
`OCc1ccco1`: the compound was called inactive.
Turning to `CC(C)(C)c1cc(O)ccc1O`, the AC50 was 79.7 µM (active) and 80.7 µM (active); the outcome was inactive.
